Conditions in all cases: mRNA level, 48 h; actives raise or lower the signal
Read-out in experiment [1]: matrix metalloproteinase-10 (MMP10), MMP10 (gene 4319)
Description: LTEA_HepaRG_MMP10: Life Technologies and Expression Analysis (LTEA) Assay for matrix metalloproteinase-10 (MMP10) using HepaRG (AID 2283517). In outline: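 Transcript levels come from Fluidigm qRT-PCR normalized to three housekeeping genes, with curves fitted bidirectionally against 0.5% DMSO. Human HepaRG cells were dosed for 48 hours at concentrations up to 100 uM.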

Read-out in another experiment: MYC, MYC (gene 4609)
Description: LTEA_HepaRG_MYC: Life Technologies and Expression Analysis (LTEA) Assay for MYC using HepaRG (AID 2283518). In outline: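 Differentiated HepaRG cells exposed 48 h in serum-free induction medium to 8 concentrations (top 100 uM, half-log steps; 0.5% DMSO), duplicate. MYC mRNA measured by Fluidigm qRT-PCR, normalized to ACTB, GAPDH, POLR2A; bidirectional fit versus DMSO.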

Read-out in experiment [2]: matrix metalloproteinase-3 (MMP3), MMP3 (gene 4314)
Description: LTEA_HepaRG_MMP3: Life Technologies and Expression Analysis (LTEA) Assay for matrix metalloproteinase-3 (MMP3) using HepaRG (AID 2283519). In outline:
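qRT-PCR read-out of MMP3 mRNA (normalised to three housekeeping genes) in HepaRG liver cells after 48 h chemical exposure; 8-point half-log series, top 100 uM, 0.5% DMSO vehicle. Bidirectional curve fitting against DMSO baseline.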

Read-out in experiment [3]: Paternally Expressed 10 (PEG10), PEG10 (gene 23089)
Description: LTEA_HepaRG_PEG10: Life Technologies and Expression Analysis (LTEA) Assay for Paternally Expressed 10 (PEG10) using HepaRG (AID 2283520).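 As to AC50: PEG10 transcript by qRT-PCR normalised to ACTB GAPDH and POLR2A.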 In outline: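 Human HepaRG cultures are dosed for 48 h across an eight-point half-log series starting at 100 uM, with 0.5% DMSO as vehicle and baseline. Gain or loss of PEG10 transcript is measured by qRT-PCR and fitted in both directions.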

Read-out in experiment [4]: Nuclear factor NF-kappa-B p105 subunit (Homo sapiens) (UniProt P19838)
As to the kind of experiment: LTEA_HepaRG_NFKB1: Life Technologies and Expression Analysis (LTEA) Assay for Nuclear Factor Kappa B Subunit 1 (NFKB1) using HepaRG (AID 2283521).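 As to outcome: TaqMan qRT-PCR transcript normalised to ACTB GAPDH and POLR2A housekeeping genes.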 In outline: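 Differentiated human HepaRG cells in serum-free induction medium with 0.5% DMSO were exposed for 48 h to eight half-log concentrations, top 100 uM, in duplicate. NFKB1 mRNA measured by Fluidigm TaqMan qRT-PCR, normalised to ACTB, GAPDH and POLR2A; bidirectional fit versus DMSO.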

Read-out in experiment [5]: Protein phosphatase 2A (PPP2R4), PTPA (gene 5524)
As to the kind of experiment: LTEA_HepaRG_PPP2R4: Life Technologies and Expression Analysis (LTEA) Assay for Protein phosphatase 2A (PPP2R4) using HepaRG (AID 2283522). In outline: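 Cells were plated, cultured 48 h, switched to serum-free induction medium, then dosed for 48 h (8 points, max 100 uM, 0.5% DMSO). RNA was isolated and PPP2R4 expression measured by TaqMan qRT-PCR.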

Read-out in experiment [6]: solute carrier (SLC22A1), SLC22A1 (gene 6580)
As to the kind of experiment: LTEA_HepaRG_SLC22A1: Life Technologies and Expression Analysis (LTEA) Assay for solute carrier (SLC22A1) using HepaRG (AID 2283524).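 As to AC50: TaqMan qRT-PCR normalized to ACTB GAPDH and POLR2A housekeeping genes.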 In outline: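 qRT-PCR readout (TaqMan, Fluidigm arrays) of SLC22A1 transcript, normalized to three housekeeping genes; bidirectional curve fit relative to 0.5% DMSO vehicle. Differentiated human HepaRG cells, 48 h chemical exposure, top concentration 100 uM, half-log steps, eight points.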

Read-out in experiment [7]: Pyruvate Dehydrogenase Kinase 4 (PDK4), PDK4 (gene 5166)
As to the kind of experiment: LTEA_HepaRG_PDK4: Life Technologies and Expression Analysis (LTEA) Assay for Pyruvate Dehydrogenase Kinase 4 (PDK4) using HepaRG (AID 2283525). In outline:
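HepaRG (human liver line), 48 h chemical exposure, 8-pt half-log CRC top 100 uM, 0.5% DMSO vehicle, duplicates. Readout: TaqMan qRT-PCR of PDK4 mRNA, housekeeping-normalized; gain/loss fit relative to DMSO baseline.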

Read-out in experiment [8]: NAD(P)H dehydrogenase [quinone] 1 (NQO1), NQO1 (gene 1728)
As to the kind of experiment: LTEA_HepaRG_NQO1: Life Technologies and Expression Analysis (LTEA) Assay for NAD(P)H dehydrogenase [quinone] 1 (NQO1) using HepaRG (AID 2283526). In outline:
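Transcript induction or suppression is quantified by qRT-PCR in human HepaRG liver cells dosed for 48 hours. Eight half-log concentrations topping at 100 uM are used, with 0.5% DMSO as vehicle and baseline.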

Read-out in experiment [9]: Phosphatase and tensin (PTEN), PTEN (gene 5728)
Description: LTEA_HepaRG_PTEN: Life Technologies and Expression Analysis (LTEA) Assay for Phosphatase and tensin (PTEN) using HepaRG (AID 2283523). In outline: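 HepaRG, 48 h exposure, 8-pt half-log series from 100 uM top, 0.5% DMSO vehicle, duplicates. Readout: Fluidigm qRT-PCR of PTEN transcript; housekeeping normalization (ACTB, GAPDH, POLR2A). Gain or loss fitted relative to DMSO baseline.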

Calls of active or inactive are those of the source. The calls were made as follows: active = hit-call score of the fitted dose curve at least 0.9, where 1 is the maximum; inactive = score below 0.9.

Chain of Nuclear factor NF-kappa-B p105 subunit (Homo sapiens) (P19838 whole entry, looked up): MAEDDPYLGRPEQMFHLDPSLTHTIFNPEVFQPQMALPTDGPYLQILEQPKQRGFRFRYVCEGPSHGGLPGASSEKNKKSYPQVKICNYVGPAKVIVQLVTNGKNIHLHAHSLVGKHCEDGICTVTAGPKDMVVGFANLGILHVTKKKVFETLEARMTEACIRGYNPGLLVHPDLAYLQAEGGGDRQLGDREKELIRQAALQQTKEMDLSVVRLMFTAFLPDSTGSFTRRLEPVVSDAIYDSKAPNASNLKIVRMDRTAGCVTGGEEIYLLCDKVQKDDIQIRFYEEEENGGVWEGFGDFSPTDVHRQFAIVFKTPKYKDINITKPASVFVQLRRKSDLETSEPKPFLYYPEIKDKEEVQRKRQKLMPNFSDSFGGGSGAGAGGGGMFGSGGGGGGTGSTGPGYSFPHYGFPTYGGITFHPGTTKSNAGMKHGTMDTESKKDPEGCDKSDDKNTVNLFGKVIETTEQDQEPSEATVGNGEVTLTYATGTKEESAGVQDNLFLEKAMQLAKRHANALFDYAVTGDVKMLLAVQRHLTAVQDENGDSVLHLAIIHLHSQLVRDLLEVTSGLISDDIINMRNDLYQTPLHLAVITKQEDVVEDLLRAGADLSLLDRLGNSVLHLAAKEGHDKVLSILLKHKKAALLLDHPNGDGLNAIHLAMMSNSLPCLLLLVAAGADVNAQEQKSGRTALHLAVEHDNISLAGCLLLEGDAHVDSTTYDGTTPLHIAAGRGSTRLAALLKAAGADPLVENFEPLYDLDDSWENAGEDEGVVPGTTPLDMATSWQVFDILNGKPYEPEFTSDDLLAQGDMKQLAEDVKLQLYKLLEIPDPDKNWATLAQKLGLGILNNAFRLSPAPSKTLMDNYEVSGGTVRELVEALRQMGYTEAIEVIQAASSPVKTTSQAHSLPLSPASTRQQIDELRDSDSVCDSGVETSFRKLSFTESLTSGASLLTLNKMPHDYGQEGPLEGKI

Consider `CN(C)CCCN(C)CCCN(C)C`, for which the outcome in experiment [1] was “inactive”; with MYC, MYC (gene 4609), “inactive”; in [2] it was “inactive”; in experiment [3], “inactive”; in [4], “inactive”; in experiment [5], “inactive”. Also, the outcome in experiment [6], in [7] and in experiment [8] was inactive.
With `Oc1ccccc1O`, the outcome was “inactive” in experiment [1]; “inactive” with MYC, MYC (gene 4609); “inactive” in experiment [2]; “inactive” in [3]; “inactive” in [5]; “inactive” in [6]. Also, the outcome in experiment [7] and in experiment [8] was inactive.
`CCCCCCC(CCCCCCCCCCC(=O)OCC(COC(C)=O)OC(C)=O)OC(C)=O` (stereo not given): the outcome in experiment [1] is “inactive”; in the experiment with MYC, MYC (gene 4609), “inactive”; in [2], “inactive”; in experiment [3], “inactive”; in [4], “inactive”; in [5] it was “inactive”. The result in [6], in experiment [7] and in experiment [8] was inactive.
On to `C/C=C/C=C/C(=O)O`, for which the outcome in [1] is “inactive”; with MYC, MYC (gene 4609), “inactive”; in experiment [2], “inactive”; in [3], “inactive”; in [5], “inactive”; in experiment [9], “inactive”. Further, the molecule was classed as inactive in [6], in experiment [7] and in experiment [8].
For the molecule `CS(=O)(=O)c1ccc([C@@H](C[C@H]2CCC(=O)C2)C(=O)Nc2cnccn2)cc1Cl`, the molecule was called inactive in [1]. The AC50 is 1.14 µM (active) in the experiment with MYC, MYC (gene 4609); 1.16 µM (active) in [2]; 1.38 µM (active) in experiment [4]; 0.49 µM (active) in [5]; 10.1 µM (active) in experiment [9]; 2.77 µM (active) in experiment [6]. The half-maximal activity concentration (AC50) was 0.913 µM (active) in experiment [7] and 17.9 µM (active) in experiment [8].
Consider `COc1ccc(C(=O)Nc2nc3ccccc3c(NCc3ccccc3)c2C#N)cc1`, for which the outcome in [1], in experiment [5], in experiment [9], in experiment [7] and in experiment [8] was inactive. Further, the AC50 in the experiment with MYC, MYC (gene 4609) is 14.6 µM (active); in experiment [2] it was 9.92 µM (active); in experiment [3], 16.1 µM (active).
Take `CC(=O)S[C@H](C(=O)N[C@H]1Cc2ccccc2[C@H]2CCC[C@@H](C(=O)O)N2C1=O)C(C)C`: the outcome is “inactive” in experiment [1]; “inactive” with MYC, MYC (gene 4609); “inactive” in [2]; “inactive” in [3]; “inactive” in [4]; “inactive” in [5]. Besides, the call in experiment [6], in [7] and in experiment [8] was inactive.
`O=C1c2c(O)cccc2Cc2cccc(O)c21`: the outcome in experiment [1] is “inactive”; with MYC, MYC (gene 4609) it was “inactive”; in experiment [2], “inactive”; in experiment [3], “inactive”; in experiment [5] it was “inactive”; in experiment [7] it was “inactive”. Further, in [8], the outcome was inactive.
As for `CCCC(=O)O`, the outcome in [1] was “inactive”; in the experiment with MYC, MYC (gene 4609) it was “inactive”; in experiment [2], “inactive”; in experiment [3] it was “inactive”; in experiment [4], “inactive”; in experiment [5] it was “inactive”. Also, the result in experiment [6], in experiment [7] and in experiment [8] was inactive.
On to `NC(=Nc1ccccc1)Nc1ccccc1`, for which the outcome in experiment [1] was “inactive”; in the experiment with MYC, MYC (gene 4609), “inactive”; in experiment [2], “inactive”; in experiment [5], “inactive”; in experiment [6], “inactive”; in experiment [7], “inactive”. Further, in [8], the result was inactive.
For `CN(C)CCCN1c2ccccc2Sc2ccc(Cl)cc21`, the AC50 in the experiment with MYC, MYC (gene 4609) was 87.5 µM (active); in experiment [3], 18.2 µM (active); in experiment [4], 78.4 µM (active); in [9], 78 µM (active); in experiment [6], 79.4 µM (active); in [8], 83.9 µM (active). In addition, the result in [2], in [5] and in experiment [7] was inactive.
Regarding `CC(=O)OCC(COC(C)=O)OC(C)=O`, the outcome in the experiment with MYC, MYC (gene 4609) was “inactive”; in experiment [2], “inactive”; in [3], “inactive”; in [4], “inactive”; in experiment [5], “inactive”; in experiment [9] it was “inactive”. Besides, the outcome in [6], in experiment [7] and in experiment [8] was inactive.
As for `C=CCc1ccc(OC)c(OC)c1`, the outcome is “inactive” in experiment [1]; “inactive” in the experiment with MYC, MYC (gene 4609); “inactive” in experiment [2]; “inactive” in experiment [4]; “inactive” in experiment [5]; “inactive” in experiment [6]. In addition, the molecule was called inactive in experiment [7] and in experiment [8].
Take `O=[Si]=O`: the outcome with MYC, MYC (gene 4609) is “inactive”; in experiment [2], “inactive”; in experiment [3] it was “inactive”; in experiment [4], “inactive”; in experiment [5], “inactive”; in experiment [9] it was “inactive”. Also, the molecule was classed as inactive in experiment [6], in experiment [7] and in [8].
`O=C1NC(=O)C(c2ccccc2)(c2ccccc2)N1`: the outcome was “inactive” in experiment [1]; “inactive” with MYC, MYC (gene 4609); “inactive” in experiment [2]; “inactive” in [5]; “inactive” in experiment [6]; “inactive” in experiment [7]. For the same molecule, in experiment [8], the call was inactive.
For `CN(C)C(=O)NC1(c2ccccc2)CCN(CCC[C@]2(c3ccc(Cl)c(Cl)c3)CCCN(C(=O)c3ccccc3)C2)CC1`, the concentration at half-maximal activity (AC50) was 19.4 µM (active) in experiment [1]; 18.2 µM (active) in experiment [2]; 12.5 µM (active) in experiment [3]; 21.3 µM (active) in experiment [4]; 21.2 µM (active) in [5]; 23.8 µM (active) in experiment [6]. Besides, the AC50 in [7] was 19.2 µM (active); in [8], 21.7 µM (active).
With `O=C(O)c1cccnc1`, the outcome is “inactive” in experiment [1]; “inactive” with MYC, MYC (gene 4609); “inactive” in experiment [2]; “inactive” in experiment [4]; “inactive” in experiment [5]; “inactive” in [6]. Besides, the molecule was called inactive in [7] and in experiment [8].
Take `NCCOCCOCCN`: the outcome with MYC, MYC (gene 4609) is “inactive”; in experiment [2], “inactive”; in experiment [3] it was “inactive”; in experiment [4] it was “inactive”; in experiment [5], “inactive”; in [9], “inactive”. Further, the call in [6], in [7] and in experiment [8] was inactive.
With `CC(C)OC(=O)C(C)(C)Oc1ccc(C(=O)c2ccc(Cl)cc2)cc1`, the outcome with MYC, MYC (gene 4609) is “inactive”; in [3], “inactive”; in experiment [4], “inactive”; in experiment [5] it was “inactive”; in [9], “inactive”; in [6], “inactive”. Besides, the call in [8] was inactive. Also, the values for the AC50 in experiment [2] and in [7] were 0.0439 µM (active) and 16.7 µM (active), respectively.
Regarding `Oc1ccc(O)cc1`, the outcome was “inactive” with MYC, MYC (gene 4609); “inactive” in experiment [2]; “inactive” in [3]; “inactive” in experiment [4]; “inactive” in experiment [5]; “inactive” in experiment [9]. Also, the call in [6], in [7] and in [8] was inactive.
`CCCCCCCCCCCCCCCCO`: the outcome in experiment [1] is “inactive”; with MYC, MYC (gene 4609), “inactive”; in experiment [2], “inactive”; in experiment [4] it was “inactive”; in experiment [5], “inactive”; in experiment [6] it was “inactive”. In addition, the result in experiment [8] was inactive. The AC50 in experiment [7] is 66.3 µM (active).
For the molecule `NC1CCCCC1`, the outcome in experiment [1] is “inactive”; with MYC, MYC (gene 4609), “inactive”; in [2], “inactive”; in experiment [5], “inactive”; in experiment [9], “inactive”; in experiment [6] it was “inactive”. Moreover, the outcome in experiment [7] and in [8] was inactive.

(Values after PubChem BioAssay (EPA / NIEHS).)
